From PubChem BioAssay (NCI)
Where “and” joins values, the source holds several entries; their conditions need not be identical. Equal values may be shown once. This is part of a sample that, as a whole, favours compounds with a hit. Of some 83,000 tested, about 20% had one in any assay.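 Percent growth is the endpoint: 0 to 100 indicates growth inhibition (40 means 60% inhibition), 0 means no net growth, and negative values indicate cell death.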 Calls of active or inactive are those of the source. How the source made its calls: active means growth percent below 10; inactive means the rest.

Experiments:
Assay in all cases: NCI-60 one-dose screen, 48 h (100 = growth as untreated, 0 = no growth, -100 = all killed)
Details in all cases: 10 µM unless noted
[1] = tested on: NCI-H23 lung
[2] = tested on: NCI-H322M lung
[3] = tested on: HOP-62 NSCLC
[4] = tested on: NCI-H460 lung
[5] = tested on: HOP-92 NSCLC
[6] = tested on: NCI-H522 lung
[7] = tested on: A549/ATCC NSCLC
[8] = tested on: 786-0 renal
[9] = tested on: COLO 205 colon
[10] = tested on: DU-145 prostate
[11] = tested on: K-562 leukemia
[12] = tested on: MALME-3M melanoma
[13] = tested on: MDA-MB-231 breast
[14] = tested on: RXF 393 renal
[15] = tested on: SF-268 CNS
[16] = tested on: SF-295 CNS
[17] = tested on: SF-539 CNS
[18] = tested on: UACC-257 melanoma
[19] = tested on: M14 melanoma
[20] = tested on: NCI-H226 lung

Measured: growth

N#CC1C(=O)c2ccccc2C1c1ccccc1 (configuration not stated)
inactive: [1] 97.4% and 102% | [2] 105% and 96.7% | [3] 98.8% and 107% | [4] 114% and 105% | [5] 75.2% and 84.7% | [6] 96.4% and 99% | [7] 102% | [8] 93.1% and 89.8% | [9] 115% | [10] 109% and 104% | [11] 120% and 101% | [12] 96% and 106% | [13] 104% and 120% | [14] 94.7% and 124% | [15] 104% and 101% | [16] 96% and 109% | [17] 110% and 107% | [18] 113% and 99.1% | [19] 104% and 105%

Nc1nc(Cl)nc2c1ncn2C1OC(CO)C(O)C1O (configuration not stated)
active: [19] -14% and 4.59%
inactive: [1] 19.9% and 34.4% | [20] 110% | [2] 93.1% and 101% | [3] 46.6% and 63.7% | [4] 80% and 87.4% | [5] 42.8% | [6] 50.6% and 52.1% | [7] 46.2% and 49.9% | [8] 24.1% and 37.5% | [10] 64.8% and 44.9% | [11] 67% | [12] 74.7% and 76.4% | [13] 71.1% and 90.7% | [14] 123% and 118% | [15] 57.6% and 63.4% | [16] 102% and 103% | [17] 91.7% and 111% | [18] 99.1% and 85.9%

COc1ccc(/C(C)=C(\c2ccc(OCCN3CCOCC3)cc2)c2ccc(OC(=O)C3CCCCC3)cc2)cc1
inactive: [1] 101% | [20] 113% | [2] 99.5% | [3] 108% | [4] 107% | [5] 109% | [6] 104% | [7] 106% | [8] 104% | [10] 95.7% | [11] 89.2% | [12] 97.7% | [13] 111% | [14] 121% | [15] 101% | [16] 103% | [17] 94.7% | [18] 112% | [19] 102%

CC(=O)N1N=C(c2ccc(Nc3nc(Nc4ccc(F)cc4)nc(Nc4ccc(F)cc4)n3)cc2)CC1c1ccccc1 (configuration not stated)
inactive: [1] 90% | [20] 102% | [2] 92.5% | [3] 85.9% | [4] 92.3% | [5] 58.3% | [6] 89.4% | [7] 86.4% | [8] 78.5% | [10] 116% | [11] 80.1% | [12] 76.2% | [13] 80.1% | [14] 60.6% | [15] 86.1% | [16] 132% | [17] 110% | [18] 108% | [19] 85%

CN1CCCc2cc(/C=C3\SC(=S)N(C(Cc4ccc(O)cc4)C(=O)O)C3=O)ccc21 (configuration not stated)
inactive: [1] 78% | [20] 99.8% | [2] 108% | [3] 109% | [4] 107% | [5] 93.8% | [6] 91.5% | [7] 105% | [8] 99.8% | [10] 104% | [11] 91.3% | [12] 88.9% | [13] 96.1% | [14] 99.4% | [15] 97.2% | [16] 98.2% | [17] 102% | [18] 99.6% | [19] 101%

CCOC(=O)CCCn1c(-c2ccccc2)cc(-c2ccccc2)c(C#N)c1=O
inactive: [1] 83.5% | [20] 89.5% | [2] 97.8% | [3] 93.7% | [4] 65.4% | [5] 48.3% | [6] 70.1% | [7] 84.3% | [8] 88.8% | [10] 97.1% | [11] 81.8% | [12] 108% | [13] 86.8% | [14] 79.2% | [15] 88.4% | [16] 69.2% | [17] 81.5% | [18] 90.5% | [19] 86.8%

COc1cc(NC2CCCCC2O)c2nc(-c3ccc(Cl)cc3)ccc2c1 (configuration not stated)
inactive: [1] 84.2% and 98.5% | [20] 90% | [2] 88.8% and 88.2% | [3] 109% and 108% | [4] 41.2% and 57.9% | [6] 65.7% and 89.5% | [7] 69% and 73.5% | [8] 42.4% and 77.6% | [9] 93.2% and 110% | [10] 95.3% and 95% | [11] 44.8% | [12] 72.5% and 124% | [13] 44.6% and 78.1% | [14] 39.3% and 67.9% | [15] 77.5% and 84% | [16] 51.5% and 54.3% | [17] 105% and 93.9% | [18] 101% and 105% | [19] 45.8% and 79.9%

CCOc1ccc(N2C(N)=NC(N)=NC2(C)C)cc1
-29.1% (active) and 92.4% (inactive): [17]
inactive: [1] 47.6% and 83.8% | [2] 45.2% and 99.4% | [3] 26.6% and 84.5% | [4] 13.7% and 104% | [5] 10.3% and 72.5% | [7] 19.5% and 44.8% | [8] 56.5% and 84.2% | [10] 15.3% and 104% | [11] 10% and 72.3% | [12] 25.3% and 91.9% | [13] 49.5% and 102% | [15] 42.1% and 97.5% | [18] 19.3% and 72.1% | [19] 24.2% and 89.3%
-31.9% (active) and 95.8% (inactive): [16]
-7.67% (active) and 90.1% (inactive): [6]
-32.6% (active) and 83% (inactive): [9]
-4.94% (active) and 98.1% (inactive): [14]

Nc1nc(N)c2c(n1)NC(c1cccc(Nc3ccnc4cc(C(F)(F)F)ccc34)c1)CC(c1ccc(F)cc1)=N2 (configuration not stated)
active: [11] 9.19%
inactive: [1] 70.4% | [20] 80% | [2] 86.4% | [3] 48.7% | [4] 18% | [5] 31.6% | [6] 48.2% | [7] 40.1% | [8] 60.4% | [10] 63.8% | [12] 53.2% | [13] 44.8% | [14] 42.8% | [15] 52.2% | [16] 49.2% | [17] 73.8% | [18] 74.8% | [19] 27.7%

COc1ccc(Cn2cc(C(=O)Nc3cccnc3Nc3ccccc3)nn2)cc1
inactive: [1] 98.7% | [20] 95.6% | [2] 95.7% | [3] 103% | [4] 114% | [5] 105% | [6] 91.8% | [7] 99.3% | [8] 94.2% | [10] 103% | [11] 108% | [12] 120% | [13] 86.4% | [14] 103% | [15] 96% | [16] 102% | [17] 95.6% | [18] 110% | [19] 106%

O=C(NNC(=S)Nc1ccccc1)c1ccncc1
inactive: [1] 102% | [20] 105% | [2] 108% | [3] 106% | [4] 118% | [5] 90.2% | [6] 97.3% | [7] 107% | [8] 98.5% | [10] 115% | [11] 106% | [12] 108% | [13] 111% | [14] 114% | [15] 105% | [16] 110% | [17] 100% | [18] 110% | [19] 107%

O=C1/C(=C/c2cn(-c3ccccc3)nc2-c2ccccc2)SC(=S)N1c1ccc(Cl)cc1
inactive: [1] 87.5% | [20] 71.2% | [2] 64.8% | [3] 52.7% | [4] 47.5% | [5] 43.3% | [6] 83.7% | [7] 68.8% | [8] 85.5% | [10] 74.6% | [11] 63.8% | [12] 95.4% | [13] 79.8% | [14] 88.4% | [15] 62.5% | [16] 44.6% | [17] 84.2% | [18] 89.8% | [19] 65.8%

CCOc1ccc(C(=O)Cc2ccccc2)cc1
inactive: [1] 115% and 105% | [20] 99.1% | [2] 114% | [3] 97.3% and 121% | [4] 110% and 112% | [5] 108% and 102% | [6] 93.8% and 102% | [7] 98.9% and 99.4% | [8] 93.2% and 103% | [10] 105% and 112% | [11] 108% and 103% | [12] 101% | [13] 113% and 102% | [14] 117% and 96.4% | [15] 110% and 117% | [16] 121% and 89.3% | [17] 101% and 116% | [18] 110% and 99.2% | [19] 114% and 106%
